Results filed as inconclusive are left out. Active and inactive are the calls of the source. Calls follow the shape of the full dose curve.
Experiments:
[1] = molecular target: Acetylcholinesterase (Homo sapiens) (UniProt P22303); test: Acetylcholinesterase (AChE) small molecule antagonists: colormetric cell-based qHTS assay (AID 1347395); also: nearly all actives have a fitted effect of over 30% in size
Outline: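 Endogenous AChE of human neuroblastoma SH-SY5Y cells was measured with an Ellman-type DTNB/acetylthiocholine mix. Compound pretreatment lasted 30 min at 37 C; substrate reaction ran 90 min at 37 C.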

[2] = molecular target: Acetylcholinesterase (Homo sapiens) (UniProt P22303); test: Acetylcholinesterase (AChE) small molecule antagonists: enzyme-based qHTS assay (AID 1347397); settings: Potency: AChE enzyme activity inhibition; outcome: AChE enzyme activity inhibition; also: nearly all actives have a fitted effect of over 55% in size
Outline: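 In this quantitative HTS, compounds from the Tox21 10K collection were preincubated 30 min at ambient temperature with recombinant human AChE dispensed at 50 mU/mL. Hydrolysis of acetylthiocholine was then followed for 10 min by DTNB colour development.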

[3] = molecular target: Acetylcholinesterase (Homo sapiens) (UniProt P22303); test: Acetylcholinesterase (AChE) small molecule antagonists: fluorescence cell-based qHTS assay (AID 1347398); settings: Potency: AChE activity; outcome: AChE activity; also: nearly all actives have a fitted effect of over 50% in size
Outline: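 Cells (SH-SY5Y) attached overnight, were dosed with compound or DMSO vehicle for 30 min at 37 C, and then incubated 40 min at room temperature with acetylthiocholine and Thiolite Green; green fluorescence indexed AChE activity.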

[4] = molecular target: Acetylcholinesterase (Homo sapiens) (UniProt P22303); test: Acetylcholinesterase (AChE) small molecule antagonists: enzyme-based qHTS assay with human liver microsomes (AID 1347399); settings: Potency: qHTS inhibition; outcome: qHTS inhibition; also: nearly all actives have a fitted effect of over 60% in size
Outline: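 Recombinant human AChE (50 mU/mL in the enzyme mix) and human liver microsomes (0.25 mg/mL final) were preincubated with compound and NADPH (0.25 mg/mL final) for 30 min at 37 C. Acetylthiocholine/DTNB was then added; thiocholine was read colorimetrically after 10 min at room temperature.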

Measured: Potency

Sequence of Acetylcholinesterase (Homo sapiens) (P22303 whole entry, looked up): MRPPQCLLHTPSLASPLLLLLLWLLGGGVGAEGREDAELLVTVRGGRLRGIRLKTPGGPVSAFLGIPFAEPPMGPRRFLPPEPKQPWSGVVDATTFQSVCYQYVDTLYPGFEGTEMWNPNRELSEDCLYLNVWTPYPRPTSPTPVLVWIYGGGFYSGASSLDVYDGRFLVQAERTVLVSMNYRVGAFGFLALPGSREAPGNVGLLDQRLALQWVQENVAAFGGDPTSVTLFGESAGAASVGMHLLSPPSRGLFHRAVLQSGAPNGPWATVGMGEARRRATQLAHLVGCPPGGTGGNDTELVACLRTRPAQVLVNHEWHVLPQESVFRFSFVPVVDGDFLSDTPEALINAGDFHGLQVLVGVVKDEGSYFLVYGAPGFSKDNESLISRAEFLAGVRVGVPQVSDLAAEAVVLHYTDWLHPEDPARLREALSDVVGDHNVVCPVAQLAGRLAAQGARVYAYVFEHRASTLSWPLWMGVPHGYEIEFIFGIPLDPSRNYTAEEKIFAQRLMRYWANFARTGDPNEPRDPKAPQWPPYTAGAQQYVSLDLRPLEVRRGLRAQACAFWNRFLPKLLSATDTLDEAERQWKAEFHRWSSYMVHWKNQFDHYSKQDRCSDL

COC(=O)c1ccccc1C
inactive: all assays above

CC(C)N(C)C
inactive: all assays above

CC(C)(C)CC(C)(C)c1ccc(O)c(-n2nc3ccccc3n2)c1
inactive: all assays above

Cc1c(Cl)cccc1Cl
inactive: all assays above

C=C(CC)C(=O)c1ccc(OCC(=O)O)c(Cl)c1Cl
inactive: all assays above

CCCCOC(O)CC (stereo unspecified)
inactive: all assays above

COC(=O)CCCCC(=O)OC
inactive: all assays above

Cc1ccc(C)c([N+](=O)[O-])c1
inactive: all assays above

COc1ccc(C2CNC(=O)C2)cc1OC1CCCC1 (stereo unspecified)
inactive: all assays above

CCCC[C@H]1CN(CC2CCOCC2)C(=O)OC12CCN(C1(C)CCN(C(=O)c3c(C)ncnc3C)CC1)CC2
inactive: all assays above

C=CC(=O)OCC(Br)CBr (stereo unspecified)
inactive: all assays above

CC1COC(=O)O1 (stereo unspecified)
inactive: all assays above

CCN1CCC[C@H]1CNC(=O)c1c(O)c(Cl)cc(Cl)c1OC
inactive: all assays above

CC1=C(/C=C/C(C)=C/C=C/C(C)=C/CO)C(C)(C)CCC1
inactive: all assays above

C[C@]12CCC(=O)C=C1CC[C@H]1[C@@H]3CC[C@](O)(C(=O)CO)[C@@]3(C)C[C@H](O)[C@@]12F
inactive: all assays above

CC1(C)C(=O)N(Br)C(=O)N1Br
inactive: all assays above

O=C1OC(=O)c2ccc3c4c(ccc1c24)C(=O)OC3=O
inactive: all assays above

CCCCCCCCCCCCCC
inactive: all assays above

CC(C)(C)C(O)/C=C/c1ccc2c(c1)OCO2 (stereo unspecified)
inactive: all assays above

CCOC(=O)CCC(=O)OCC
inactive: all assays above

NS(=O)(=O)c1ccc(N2CCCCS2(=O)=O)cc1
inactive: all assays above

CO[C@H]1C=CO[C@@]2(C)Oc3c(C)c(O)c4c(O)c(c5c(c4c3C2=O)=NC2(CCN(CC(C)C)CC2)N=5)NC(=O)/C(C)=C\C=C/[C@H](C)[C@H](O)[C@@H](C)[C@@H](O)[C@@H](C)[C@H](OC(C)=O)[C@@H]1C
inactive: all assays above

CO[Si](CCCn1c(=O)n(CCC[Si](OC)(OC)OC)c(=O)n(CCC[Si](OC)(OC)OC)c1=O)(OC)OC
inactive: all assays above

C=C(C)C(=O)OCC(O)CO (stereo unspecified)
inactive: all assays above

O=C(O)c1ccc(Cl)cc1Cl
inactive: all assays above

CCCCCCCCCCCCCCCCCCOCC(O)CO (stereo unspecified)
inactive: all assays above

C=C1C[C@H]2[C@@H]3C=C(C)C4=CC(=O)CC[C@]4(C)[C@H]3CC[C@]2(C)[C@@]1(OC(C)=O)C(C)=O
inactive: all assays above

COC(=O)CC(=O)C(C)(C)C
inactive: all assays above

CC(C)=CCC[C@](C)(O)[C@@H]1CC=C(C)CC1
inactive: all assays above

CC(C)c1ccc2ncccc2c1
inactive: all assays above

Oc1ccc2c(c1)CCC2
inactive: all assays above

COc1ccc2c(c1)CCCC2=O
inactive: all assays above

CCOC(/C=C(\C)CCC=C(C)C)OCC
inactive: all assays above

O=C(Nc1cccc(Cl)c1)OCC#CCCl
inactive: all assays above
